Test results reported in the supplement of paper PMC6555819.

What follows are sequences tested on VDR:RXRa (NR concentration 270 nM, RXRa partner concentration 90 nM) (assay: PBM binding z-score (relative to random genomic background probes); higher = stronger binding; sequences stand for … in GC…GCGATTGACAGCGTAGAATGAAGG).
Protocol: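 Protein-binding microarray (Agilent 4x180K custom design, double-stranded 60-nt probes: 5' GC cap, 34-nt variable region, 24-nt constant primer region; full probe sequence given). Purified or IVT nuclear receptor:RXRα heterodimers (3:1 NR:RXRα, mostly 270:90 nM) or homodimers were incubated for 1 h in PBS with 2% milk and no ligand, then detected with Alexa488 antibodies. Fluorescence from o1-orientation probes (~5 replicates averaged) was converted to z-scores against 500 random hg19 background probes. Variable regions are seed direct-repeat (DR0–DR5) sites, all their single-nucleotide variants and half-site ablations.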

Sequence | PBM binding z-score
TCATACAGGTAAACAGGTGAAAGTCCGTAAGTTA | 1.2
TGAATGAGGTTAAAGATCAGGGACCGTGGCGTCG | 1.77
CCGACTGGGGCATAAGATTACCATAAGCCAGCCC | -0.534
CAAACTAGTTCACAGAGGTCAAAGTCCGTGCGTA | 7.47
CGTCCAAGGTCAGCAGGTTAGTGAAAGCGACGTG | 4.07
CGTCCAAGGTCAGCAGGTCATTGAAAGCGACGTG | 4.67
CCTAATAGTTGACCATAAGGGCAACCGAAGCTCG | 0.926
CAGCCTAGGTCAGGGCTAGTATAGGAGGAACGTT | -0.00307
CTCGAAAGGTCGTGCTCAGGTGTGTATACCAAAC | 3.31
CGAACTAGGTCAGAACAGGACAGCGAAGGATGAT | 0.817
TTACCAAGGTGAGCTGAGGTCGTTCATCCAACTC | 4.32
TAGCCTAGGTCATGGGCTAGTATACCACGCGAAC | 1.72
ACTATCAGTTGACTTAGGGCAACCGATACGACGC | 0.408
CGTCCAAGGTCAAGGTCAGGGAAAGAGACTCGAA | 4.97
CGTCACAGTTCAAGGTAACGTAACAGAAAGCAGC | 1.61
CCTAGTTGGTCAAGATCACACACGCTATAGGTAC | 0.862
TCTTGTAGATCAACCGGAGGTTAAGAAAGATCGA | 0.672
TAGCCTAGGTCGTGGGCCAGTATACCACGCGAAC | -0.199
AGTCAAAGTTCAGGACGCGGTAACGTAAAGCACG | 2.37
CAAACTAGGTCACCGGAAGCTCAAAGTCCGCATG | 2.23

Sequence | PBM binding z-score
CCTGCTAGGTCAATGGTCAGCTAGAGCAGCTCGC | 0.675
CAAACTTGGTCAAAGGTCAAAGTCGAGCCAACCA | 5.59
TCATATAGGTTAACAGGTGAAAGTCCGTAAGTTA | 2.04
CCTTACGGGTCAAGGTTATGGCACGGGTGGTACG | 3.53
GCATATAGGTAATACAAGGTGAAAGCCCGATTGT | 0.178
TAGCCTAGGTCATGCGGGCCAGTATTGTGTCGGC | 2.92
AGAACGAGGTTACCAAAGATCAGGGAAACGCTTG | 1.32
TCTTGTAGATCAAGCAGATTAAGAAAGCCTGAGT | 0.437
CCTAGCAGGCCAATCCGGGTCACTCAAGGCTTGA | 2
ACTCGGAGGACAAAGCTCAGAGCTACGCCAGTGA | -0.859
TCTGGTTGGTCACGGAGGTCACACACGACGGGTA | 5.92
TGAATGAGGTTATAAGATCAGGGTACGTTGCAAA | 1.79
CCTTACGGGTCACTCCAGGTTATGGCATCGGAGT | 4.08
TCTGCTAGGTCAGTTGGTCAGCAAACGAGCTGCC | 0.276
TCGAGTAGGTTAGGGGGATTCAGAATGGCGTCGA | 0.8
CCTAGTTGGTGAGGAGGTCACACACCGGATATGA | 3.46
AATACAGGGTCATCGTAGGCCAGACTACGCACAG | 5.11
CTACCAGGGTGAACAAGGTCGTTGATTACTATTC | 6.27
ACAGACAGGTGATGAAGGTAACCCAGGCTATCAT | -0.00497
GCTTACGGGTCAATGGTTATAGCATGAATAGAAT | 2.99
